Several values for one entry are separate records, joined by “and”; a condition that tells them apart may be missing. Identical values can stand only once. Results filed as inconclusive are left out. The source holds several records for some structures; these can differ, active in one and inactive in another. Activity calls are given as the source filed them. Unless noted, calls come from the whole dose curve; as a rule, active = well fitted curve in the direction sought with a large enough effect; inconclusive = small, poorly fitted or top-dose-only effect, or another doubt; inactive = no such curve, though single readings can be large; an effect the other way counts as inactive or inconclusive.

The values that follow come from PubChem BioAssay (NCATS).

Experiment [1] addresses Cytochrome P450 1A2 (Homo sapiens) (UniProt P05177). As to the kind of experiment: p450-cyp1a2 (AID 410; calls by dose curve; note: potency is the fitted concentration of half-maximal effect). Put shortly:
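Read-out is luminescence from luciferin produced by CYP1A2 demethylation of Luciferin-ME (100uM, at Km). Detection reagent stopped the 60 min NADPH-dependent reaction; signals were normalized to 57 uM furafylline.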

In experiment [2] the target is Glucocorticoid receptor (Homo sapiens) (UniProt P04150). Nature of the experiment: GR-GFP Redistribution (AID 450;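 active = compounds whose dose series gives a full or clear partial fitted curve of increased nuclear translocation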; note: potency is the fitted concentration of half-maximal effect). The following applies: U2OS GR-GFP nuclear translocation, laser cytometry, 2 h.
Chain of Glucocorticoid receptor (Homo sapiens) (P04150 whole entry, looked up): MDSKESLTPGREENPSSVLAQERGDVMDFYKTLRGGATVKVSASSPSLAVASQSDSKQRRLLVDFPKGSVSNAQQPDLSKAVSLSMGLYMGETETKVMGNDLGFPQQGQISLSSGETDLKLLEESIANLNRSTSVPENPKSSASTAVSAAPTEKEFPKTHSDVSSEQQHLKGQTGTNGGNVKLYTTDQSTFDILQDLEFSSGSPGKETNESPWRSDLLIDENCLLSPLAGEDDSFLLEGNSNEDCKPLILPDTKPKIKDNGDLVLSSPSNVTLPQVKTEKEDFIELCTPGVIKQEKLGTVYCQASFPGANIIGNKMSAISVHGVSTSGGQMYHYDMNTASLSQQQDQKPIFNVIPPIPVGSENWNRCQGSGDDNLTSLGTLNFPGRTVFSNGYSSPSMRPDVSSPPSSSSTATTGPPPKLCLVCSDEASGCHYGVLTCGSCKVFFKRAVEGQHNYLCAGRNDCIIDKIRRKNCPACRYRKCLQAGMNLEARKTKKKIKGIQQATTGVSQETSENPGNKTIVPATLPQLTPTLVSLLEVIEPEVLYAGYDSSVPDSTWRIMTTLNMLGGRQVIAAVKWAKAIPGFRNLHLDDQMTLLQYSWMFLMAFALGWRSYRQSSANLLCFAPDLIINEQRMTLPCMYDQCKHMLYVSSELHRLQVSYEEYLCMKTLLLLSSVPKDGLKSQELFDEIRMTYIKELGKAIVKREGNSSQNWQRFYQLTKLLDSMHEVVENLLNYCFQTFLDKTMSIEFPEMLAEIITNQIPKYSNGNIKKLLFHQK
The target is the same in experiment [3]. Nature of the experiment: GR-EFC Redistribution (AID 451; calls by dose curve; note: potency is the fitted concentration of half-maximal effect). The following applies: CHO-K1 GR-EFC translocation, beta-gal luminescence, 2 h. Summed up:
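CHO-K1 cells stably expressing nuclear-localized β-gal enzyme acceptor and GR fused C-terminally to the enzyme donor fragment; ligand-driven nuclear translocation restores β-gal by complementation. Compounds titrated up to 46 uM final, 2 h at 37 °C; luminescence read.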

Experiment [4] has as its target Mitogen-activated protein kinase 10 (Mus musculus) (UniProt Q61831). As to the kind of experiment: JNK3 AlphaScreen Assay (AID 530; active = well fitted curve in either direction with a large enough effect, not every such curve was filed as active;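 note: kinase came from lysate of stimulated human HepG2 cells; signal reports phosphorylation of biotinylated GST-cJun 1-79 at Ser73 with 10 µM ATP; % is set by controls: 0 for no effect and ±100 for the full control effect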). Summed up: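 Biotinylated GST-cJun(1-79) served as substrate for JNK3 in HepG2 lysates stimulated with IL-1beta and TNF-alpha. ATP was 10 uM final, pH 7.6. Ser73 phosphorylation was quantified by AlphaScreen (680 nm excitation).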
The target in experiment [5] is 3',5'-cyclic-AMP phosphodiesterase 4B (Homo sapiens) (UniProt Q07343). As to the kind of experiment: qHTS Assay for Inhibitors of PDE-IV (AID 607; active = well fitted activation curve with a large enough effect in the main read-out, with a control signal flat, not every such curve was filed as active; note: % of control where 0% means no effect). Put shortly: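 HEK293 ACTOne cells with CNG channel (1000/well), endogenous PDE4; membrane potential dye, compounds up to 22.9 uM final. Fluorescence Ex 535/Em 590; RO 20-1724 (100 uM final) as reference.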
Chain of 3',5'-cyclic-AMP phosphodiesterase 4B (Homo sapiens) (Q07343 whole entry, looked up): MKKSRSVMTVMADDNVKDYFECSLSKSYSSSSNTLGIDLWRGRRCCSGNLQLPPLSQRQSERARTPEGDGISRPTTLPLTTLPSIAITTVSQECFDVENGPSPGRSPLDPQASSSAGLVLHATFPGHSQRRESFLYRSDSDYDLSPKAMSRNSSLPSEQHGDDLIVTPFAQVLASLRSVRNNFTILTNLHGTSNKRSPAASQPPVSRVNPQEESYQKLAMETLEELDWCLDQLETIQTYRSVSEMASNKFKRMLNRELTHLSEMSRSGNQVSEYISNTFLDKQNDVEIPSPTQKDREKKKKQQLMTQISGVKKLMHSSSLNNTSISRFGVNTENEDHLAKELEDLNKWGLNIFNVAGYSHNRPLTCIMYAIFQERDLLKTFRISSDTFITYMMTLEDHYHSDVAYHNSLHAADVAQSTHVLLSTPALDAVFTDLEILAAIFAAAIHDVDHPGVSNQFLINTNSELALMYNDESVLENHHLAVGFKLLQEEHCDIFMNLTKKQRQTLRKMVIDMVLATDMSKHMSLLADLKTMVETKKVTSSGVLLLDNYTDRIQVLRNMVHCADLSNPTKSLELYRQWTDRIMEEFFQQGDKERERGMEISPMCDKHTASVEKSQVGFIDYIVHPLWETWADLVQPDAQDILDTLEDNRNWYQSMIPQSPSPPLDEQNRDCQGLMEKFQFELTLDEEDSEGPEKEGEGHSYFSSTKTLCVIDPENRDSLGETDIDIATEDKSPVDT
(In general: qHTS replaces the single test concentration by a dilution series.)

A short description of experiment [6]: qHTS Assay for Lipid Storage Modulators (AID 1519; calls by dose curve; for activity change, negative = inhibition: % is set by controls: 0 for no effect and ±100 for the full control effect). The note with it: Drosophila S3 cells, BODIPY lipid droplet/cell ratio, laser cytometry, cells loaded with oleic acid; for activity change, negative = inhibition: at 57.5 µM (top of the series). Put shortly: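 Cells seeded at 5,000 per well were treated with compounds over a concentration series and loaded with oleic acid (400 uM, as added). Lipid droplet fluorescence (488 nm excitation, 500-530 nm channel) was read by laser-scanning cytometry and normalized to 20 uM Triacsin C.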

Experiment [7] addresses Ubiquitin carboxyl-terminal hydrolase 1 (Homo sapiens) (UniProt O94782). As to the kind of experiment: Inhibitors of USP1/UAF1: Pilot qHTS (AID 504865).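 Note: rhodamine fluorescence freed from ubiquitin-rhodamine substrate followed over time; top concentration of the series differs between compounds; % is set by controls: 0 for no effect and ±100 for the full control effect; nearly all actives have a fitted effect of over 35% in size.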 Summed up:
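Enzyme-free wells gave the negative control, while test wells held 1nM USP1/UAF1 preincubated with compound for 15 min at room temperature. Ub-Rho at 150nM final started the reaction, and fluorescence at 480/540 nm was recorded kinetically.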

For experiment [8], the system named is Zika virus NS2B-NS3 protease. As to the kind of experiment: Primary screen GU AMC qHTS for Zika virus inhibitors (AID 1347154).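 For activity change, negative = inhibition: 0% = no-inhibitor control and -100% = no-enzyme control.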 Note: nearly all actives have a fitted effect of over 70% in size. Note: potency is the fitted concentration of half-maximal effect. Put shortly: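 Unlinked Zika NS2B hydrophilic domain/NS3 protease domain noncovalent complex (25 nM final) in 10 mM Tris-HCl pH 8.0, 0.01% Tween 20, with AMC peptide substrate. Fluorescence (ex 340, em 450 nm) change over 15 min, room temperature; percent inhibition fitted to 4-parameter Hill equation.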

Experiment [9] can be described thus: Primary qHTS for small molecule stabilizers of the endoplasmic reticulum resident proteome: Secreted ER Calcium Modulated Protein (SERCaMP) assay (AID 1508630). Note: % is set by controls: 0 for no effect and ±100 for the full control effect. Summed up: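 The SH-SY5Y reporter protocol was run at 3 concentrations up to 38.3 uM (primary) or 11 concentrations (follow-up): 16 h compound, 100 nM thapsigargin for 4 h, then extracellular luciferase luminescence.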

Experiment [10] has as its target DNA dC->dU-editing enzyme APOBEC-3G (Homo sapiens) (UniProt Q9HC16). As to the kind of experiment: qHTS for inhibitors of Vif-A3G interactions: Validation (AID 588379). Note: 0% is about no effect. Summed up: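 Yellow fluorescence (Ex 488, Em 500-530) of Vif-coexpressing HeLa A3G-eYFP cells, scanned by Acumen cytometer, reports blocked A3G degradation. Cells plated at 700/well overnight at 37 deg C before compound addition, then a further overnight compound incubation at 37 deg C.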

Experiment [11] concerns the target Cytochrome P450 2C9 (Homo sapiens) (UniProt P11712). Nature of the experiment: qHTS Assay for Inhibitors and Substrates of Cytochrome P450 2C9 (AID 883). Note: potency is the fitted concentration of half-maximal effect; nearly all actives have a fitted effect of over 60% in size. Put shortly:
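CYP2C9 deoxyluciferin hydroxylation, 37C, 60 min with NADPH regeneration; 10nM enzyme, 100uM Luciferin-H (KM). Glo detection reagent stopped reaction; luminescence normalized to sulphaphenazole (57uM) full inhibition.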

Experiment [12] concerns the target Cytochrome P450 3A4 (Homo sapiens) (UniProt P08684). As to the kind of experiment: qHTS Assay for Activators of Cytochrome P450 3A4 (AID 885). Note: nearly all actives have a fitted effect of over 65% in size. Summed up: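 Human CYP3A4 dealkylates Luciferin-PPXE to luciferin, which luciferase detection converts to light. Substrate was at its KM (25uM), buffer 200mM KPO4, reaction 60 min at RT.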
The target in experiment [13] is Cytochrome P450 2D6 (Homo sapiens) (UniProt P10635). As to the kind of experiment: qHTS Assay for Inhibitors and Substrates of Cytochrome P450 2D6 (AID 891). Note: potency is the fitted concentration of half-maximal effect; nearly all actives have a fitted effect of over 60% in size. Put shortly: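 Luminescent read-out of luciferin formed by 5 nM human CYP2D6 demethylating 30 uM Luciferin-ME EGE (Km level) over 60 min at room temperature after NADPH regeneration addition. Data normalized to full inhibition by 1.43 uM quinidine.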
Chain of Cytochrome P450 2D6 (Homo sapiens) (P10635 whole entry, looked up): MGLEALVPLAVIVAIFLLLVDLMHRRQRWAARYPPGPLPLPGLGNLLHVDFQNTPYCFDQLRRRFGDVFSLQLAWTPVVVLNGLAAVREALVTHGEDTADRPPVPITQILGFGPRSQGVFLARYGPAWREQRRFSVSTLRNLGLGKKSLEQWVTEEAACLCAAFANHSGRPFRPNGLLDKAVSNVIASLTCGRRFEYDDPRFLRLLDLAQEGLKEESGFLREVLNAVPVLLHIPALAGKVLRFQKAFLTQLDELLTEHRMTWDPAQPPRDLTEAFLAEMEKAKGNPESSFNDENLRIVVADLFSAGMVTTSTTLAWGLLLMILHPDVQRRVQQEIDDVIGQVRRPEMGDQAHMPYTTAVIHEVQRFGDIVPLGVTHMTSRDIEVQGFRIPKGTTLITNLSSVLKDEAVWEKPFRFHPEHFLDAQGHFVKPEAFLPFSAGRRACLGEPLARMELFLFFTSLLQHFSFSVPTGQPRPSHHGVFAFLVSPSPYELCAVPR

[14] abbreviates: measured here: cell count channel max response.
The mark [15] stands for this setting: measured here: lipid channel max response.

Chain of Cytochrome P450 1A2 (Homo sapiens) (P05177 whole entry, looked up): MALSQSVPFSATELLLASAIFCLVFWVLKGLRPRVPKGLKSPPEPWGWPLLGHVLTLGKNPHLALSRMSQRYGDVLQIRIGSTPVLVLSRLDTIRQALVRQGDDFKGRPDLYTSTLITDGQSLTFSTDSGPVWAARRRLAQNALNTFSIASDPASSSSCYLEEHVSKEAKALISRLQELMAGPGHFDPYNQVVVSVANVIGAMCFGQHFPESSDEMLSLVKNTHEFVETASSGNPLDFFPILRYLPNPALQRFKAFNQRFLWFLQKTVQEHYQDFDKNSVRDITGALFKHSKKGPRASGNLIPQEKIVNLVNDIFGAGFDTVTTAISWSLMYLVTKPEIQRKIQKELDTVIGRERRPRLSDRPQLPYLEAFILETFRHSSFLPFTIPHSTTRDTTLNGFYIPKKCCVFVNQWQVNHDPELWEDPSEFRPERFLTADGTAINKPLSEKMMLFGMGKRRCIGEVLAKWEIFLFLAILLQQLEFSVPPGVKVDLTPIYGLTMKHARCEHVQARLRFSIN
Chain of DNA dC->dU-editing enzyme APOBEC-3G (Homo sapiens) (Q9HC16 whole entry, looked up): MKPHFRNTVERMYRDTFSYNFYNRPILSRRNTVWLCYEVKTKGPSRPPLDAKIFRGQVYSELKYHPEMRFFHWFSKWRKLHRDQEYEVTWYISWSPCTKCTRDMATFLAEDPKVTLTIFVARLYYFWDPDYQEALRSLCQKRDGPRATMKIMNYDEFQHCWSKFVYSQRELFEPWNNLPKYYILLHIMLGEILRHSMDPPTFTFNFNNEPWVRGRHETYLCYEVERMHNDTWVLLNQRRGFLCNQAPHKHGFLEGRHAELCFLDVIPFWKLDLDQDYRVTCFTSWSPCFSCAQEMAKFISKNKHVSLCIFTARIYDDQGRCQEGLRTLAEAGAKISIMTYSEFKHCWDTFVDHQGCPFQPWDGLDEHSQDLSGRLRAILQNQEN
Chain of Ubiquitin carboxyl-terminal hydrolase 1 (Homo sapiens) (O94782 whole entry, looked up): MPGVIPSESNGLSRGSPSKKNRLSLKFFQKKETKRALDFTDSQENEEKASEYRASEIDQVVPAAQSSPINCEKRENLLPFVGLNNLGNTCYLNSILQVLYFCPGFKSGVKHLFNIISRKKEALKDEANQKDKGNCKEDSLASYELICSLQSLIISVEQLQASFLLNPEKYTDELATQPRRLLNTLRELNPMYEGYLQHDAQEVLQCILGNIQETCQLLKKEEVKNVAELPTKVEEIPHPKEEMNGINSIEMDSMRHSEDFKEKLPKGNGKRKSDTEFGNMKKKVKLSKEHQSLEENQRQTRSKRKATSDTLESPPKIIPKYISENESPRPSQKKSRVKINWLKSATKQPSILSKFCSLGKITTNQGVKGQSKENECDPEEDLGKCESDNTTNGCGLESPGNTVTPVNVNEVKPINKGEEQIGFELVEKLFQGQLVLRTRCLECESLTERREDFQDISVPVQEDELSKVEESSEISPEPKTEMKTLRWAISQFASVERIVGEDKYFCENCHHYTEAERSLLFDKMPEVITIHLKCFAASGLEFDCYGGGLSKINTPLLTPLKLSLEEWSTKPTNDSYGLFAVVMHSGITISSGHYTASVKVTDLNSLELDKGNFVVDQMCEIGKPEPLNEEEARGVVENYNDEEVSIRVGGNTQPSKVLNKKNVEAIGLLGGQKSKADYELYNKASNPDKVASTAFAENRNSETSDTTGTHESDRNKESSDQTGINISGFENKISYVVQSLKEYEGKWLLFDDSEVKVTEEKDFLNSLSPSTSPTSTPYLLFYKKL
Chain of Cytochrome P450 3A4 (Homo sapiens) (P08684 whole entry, looked up): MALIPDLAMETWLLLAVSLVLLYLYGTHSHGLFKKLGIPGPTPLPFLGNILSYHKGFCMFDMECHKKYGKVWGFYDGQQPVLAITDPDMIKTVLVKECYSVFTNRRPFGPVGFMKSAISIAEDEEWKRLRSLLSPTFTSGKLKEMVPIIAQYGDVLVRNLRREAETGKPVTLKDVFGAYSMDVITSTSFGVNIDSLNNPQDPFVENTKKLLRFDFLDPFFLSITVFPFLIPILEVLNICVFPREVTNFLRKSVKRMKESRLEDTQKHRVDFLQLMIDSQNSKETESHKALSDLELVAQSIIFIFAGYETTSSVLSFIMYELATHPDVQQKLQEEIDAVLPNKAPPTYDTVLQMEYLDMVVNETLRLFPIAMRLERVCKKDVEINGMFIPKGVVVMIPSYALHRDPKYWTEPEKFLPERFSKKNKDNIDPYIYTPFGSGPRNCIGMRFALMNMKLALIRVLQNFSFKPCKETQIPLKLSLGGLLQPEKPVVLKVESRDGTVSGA
Chain of Cytochrome P450 2C9 (Homo sapiens) (P11712 whole entry, looked up): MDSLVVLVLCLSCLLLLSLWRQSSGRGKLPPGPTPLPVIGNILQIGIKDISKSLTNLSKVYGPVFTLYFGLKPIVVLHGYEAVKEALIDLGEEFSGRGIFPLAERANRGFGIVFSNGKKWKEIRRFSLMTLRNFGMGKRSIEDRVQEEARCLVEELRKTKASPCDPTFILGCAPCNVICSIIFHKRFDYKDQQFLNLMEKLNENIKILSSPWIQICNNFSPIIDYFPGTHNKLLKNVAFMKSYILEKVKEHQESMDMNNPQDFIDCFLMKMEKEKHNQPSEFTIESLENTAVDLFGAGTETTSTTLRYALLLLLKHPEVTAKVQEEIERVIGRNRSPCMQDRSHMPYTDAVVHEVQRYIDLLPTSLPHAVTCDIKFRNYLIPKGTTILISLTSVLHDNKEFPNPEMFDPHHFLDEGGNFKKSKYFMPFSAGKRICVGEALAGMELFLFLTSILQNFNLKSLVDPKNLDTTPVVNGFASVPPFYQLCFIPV

Consider `N[C@H](C(=O)O)c1ccc(C(=O)O)c(O)c1`, for which the Potency entry in [1], in experiment [4], in experiment [5], in [7] and in experiment [9] was “inactive” each time. Moreover, the Potency in experiment [2] was > 46 µM (inactive); in experiment [3], > 46 µM (inactive); in experiment [8], 26.7 µM (active). The activity change, negative = inhibition in experiment [6] was 2.68% (inactive). The max response in experiment [6] (setting [14]) is -19.5%; in experiment [6] (setting [15]) it was -17.3%.
In the case of `O=C(O)COc1ccc(OCCNC[C@@H](O)COc2ccccc2)cc1`, the results for the Potency in [1], in [2] and in experiment [3] were 39.8 µM (active), > 46 µM (inactive) and > 46 µM (inactive), respectively. In addition, the Potency result in experiment [4], in [7], in [10], in experiment [8] and in experiment [9] was “inactive” in each case. The activity change, negative = inhibition in experiment [6] is 3.49% (inactive). The max response in [6] (setting [14]) worked out at 8.13%; in [6] (setting [15]), 11.4%.
For the molecule `CC(=O)ON(C(C)=O)S(=O)(=O)c1ccc(Cl)cc1`, the Potency result in experiment [1], in [4], in [5], in experiment [7], in experiment [8] and in experiment [9] was “inactive” each time. Besides, the Potency in [2] and in experiment [3] was > 46 µM (inactive) throughout. The activity change, negative = inhibition in experiment [6] was -5.19% (inactive). The max response is -20.7% in experiment [6] (setting [14]) and -23.7% in [6] (setting [15]).
Consider `COc1cc(N)c(Cl)cc1C(=O)CCC1CCN(CCNS(C)(=O)=O)CC1`, for which the Potency result in experiment [1], in experiment [4], in experiment [5], in experiment [12], in [7] and in [10] was “inactive” in each case. The Potency entry in experiment [8] and in [9] was “inactive” each time. Also, the Potency was > 46 µM (inactive) in experiment [2], > 46 µM (inactive) in [3] and 0.251 µM (active) in experiment [11]. Further, in experiment [6], the activity change, negative = inhibition is 6.39% (inactive). Also, the max response stood at 24.1% in experiment [6] (setting [14]) and 32.4% in [6] (setting [15]).
For `O=C(O)Cc1cc2ccccc2nc1C(=O)O`, the Potency result in experiment [1], in experiment [5], in experiment [7], in experiment [10], in experiment [8] and in experiment [9] was “inactive” each time. Further, the Potency in experiment [2] and in [3] was > 46 µM (inactive) in each case. Moreover, the activity change, negative = inhibition in experiment [6] was -1.15% (inactive). The max response was 1.68% in experiment [6] (setting [14]) and 0.785% in experiment [6] (setting [15]).
As for `CCS(=O)(=O)N(C)[C@@H]1c2cc(C#N)ccc2OC(C)(C)[C@H]1O`, the Potency is 20 µM (active) and inactive in [1]; > 46 µM (inactive) in [2]; > 46 µM (inactive) in [3]. In addition, the Potency entry in [4], in [5], in experiment [12], in experiment [7], in experiment [10] and in [8] was “inactive” throughout. Also, the Potency result in experiment [9] is “inactive”. In addition, in [6], the activity change, negative = inhibition is 2.68% (inactive) and 2.28% (inactive). Also, the max response in experiment [6] (setting [14]) was 17.8% and 15.2%; in [6] (setting [15]), 22.1% and 18.9%.
In the case of `COc1cc(N)c(Cl)cc1C(=O)OCCCN1CCCCC1`, the Potency entry in experiment [1], in experiment [4], in experiment [5], in [12], in experiment [7] and in experiment [10] was “inactive” throughout. The Potency entry in experiment [8] and in [9] was “inactive” throughout. For the same molecule, the Potency in experiment [2] is > 46 µM (inactive); in experiment [3], > 46 µM (inactive); in [13], 0.126 µM (active). Moreover, in experiment [6], the activity change, negative = inhibition is 2.57% (inactive). Besides, the values for the max response in experiment [6] (setting [14]) and in experiment [6] (setting [15]) were 19.2% and 21.4%, respectively.
